Inconclusive results are not listed. Entries that show only a call come without a potency. Calls of active or inactive are those of the source. Calls come from the whole dose curve; as a rule, active = well fitted inhibition curve with a large enough effect; inconclusive = small, poorly fitted or top-dose-only effect; inactive = no such curve, though single readings can be large or run the other way.
Potency is the fitted concentration of half-maximal effect.

The target in the assay is Thioredoxin reductase 1, cytoplasmic (Rattus norvegicus) (UniProt O89049). The assay can be described thus: qHTS Assay for Inhibitors of Mammalian Selenoprotein Thioredoxin Reductase 1 (TrxR1) (AID 488773). Note: nearly all actives have a fitted effect of over 40% in size. The note with it: purified TrxR1 enzyme activity; Potency: inhibition; series mostly up to 57.1 µM. The source says: The selenoprotein thioredoxin reductase (TrxR; EC 1.8.1.9) is a FAD containing homodimeric pyridine nucleotide-disulfide oxidoreductase with many cellular roles. Together with NADPH and its prime substrate thioredoxin (Trx), the enzyme forms the core of the Trx system. The mammalian Trx system exerts a wide spectrum of functions including redox regulation, antioxidant defense, regulation of transcription factors as well as support of cell growth and replication. Many of these functions involve the reduction of Trx, which may subsequently reduce a number of different substrates including ribonucleotide reductase, peroxiredoxins or NFkB. Mammalian TrxR itself also has a broad substrate specificity, reducing both protein and non-protein substrates, including low molecular weight compounds such as dehydroascorbate, lipoic acid, ubiquinone, and juglone. In addition, several drugs in clinical use for anticancer treatment are indeed known to target TrxR1.
Thioredoxin reductase 1, cytoplasmic (Rattus norvegicus), sequence (O89049 whole entry, looked up): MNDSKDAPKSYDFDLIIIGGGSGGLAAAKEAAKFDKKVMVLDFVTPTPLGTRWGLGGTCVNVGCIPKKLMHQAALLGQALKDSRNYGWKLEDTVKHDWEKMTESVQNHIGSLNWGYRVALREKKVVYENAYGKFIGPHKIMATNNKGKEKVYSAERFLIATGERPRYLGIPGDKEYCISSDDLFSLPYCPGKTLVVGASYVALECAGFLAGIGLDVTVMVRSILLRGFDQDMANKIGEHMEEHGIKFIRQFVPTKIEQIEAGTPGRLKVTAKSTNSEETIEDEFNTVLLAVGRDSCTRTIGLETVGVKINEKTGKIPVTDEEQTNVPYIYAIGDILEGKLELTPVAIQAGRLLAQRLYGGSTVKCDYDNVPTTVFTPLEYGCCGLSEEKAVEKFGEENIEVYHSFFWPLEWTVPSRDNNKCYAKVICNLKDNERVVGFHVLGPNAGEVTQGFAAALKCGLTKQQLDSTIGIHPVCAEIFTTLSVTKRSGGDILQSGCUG
This BioAssay is a validation of an NADPH fluorescence-based, dual-purpose qHTS rTrxR1 assay designed to find potential inhibitors and substrates of rTrxR1. For this particular BioAssay, actives are potential inhibitors. See related BioAssay for substrate data deposition.
Assay protocol: 2 uL of reagents (buffer in column 4 as negative control and 90 nM rTrxR1 in columns 1-3 and 5-48) were dispensed into Greiner black solid-bottom 1,536-well assay plates, followed by 1 uL of NADPH (400 uM final concentration) to each well. The plates were centrifuged at 1000 rpm for 15 seconds and subsequently incubated for 5 min at room temperature (~22 deg C) to allow for rTrxR1 reduction. Compounds (23 nL) were then transferred via Kalypsys pin tool equipped with 1536-pin array (10 nL slotted pins, V&P Scientific, San Diego, CA). In addition, a duplicate 2-fold serial dilution of the control compounds auranofin, a known gold-based TrxR1 inhibitor, and juglone (5-hydroxy-1,4-naphthoquinone), a natural TrxR1 substrate, were pin-transferred to columns 2 and 3, respectively. After incubation for 15 min at room temperature (~22 deg C), 1 uL of selenite (400 uM final concentration) were dispensed to each well. The plate was immediately transferred to a ViewLux high-throughput CCD imager (PerkinElmer), wherein kinetic measurements of NADPH fluorescence (Ex 340 nm, Em 450 nm) were acquired (8 minute kinetic read, see Table 1). Read 1 was utilized to assess the capacity of a compound to serve as an rTrxR1 substrate, i.e. a decrease in NADPH fluorescence compared to the no-compound background is an indication of a substrate behavior for that particular compound. For inhibitory activity of a compound, delta values, computed as the difference in fluorescence intensity between the first and last reads of an 8-minute time kinetic window, were used. All reagents were diluted in an assay buffer consisting of 50 mM Tris-HCl, pH 7.5, 2 mM EDTA, and 0.01% Tween-20.
Throughout the screen, reagent bottle and all liquid lines were made light-tight to minimize reagent degradation. All screening operations were performed on a fully integrated robotic system (Kalypsys, San Diego, CA) containing one RX-130 and two RX-90 anthropomorphic robotic arms (Staubli, Duncan, SC). Library plates were screened starting from the lowest and proceeding to the highest concentration, and a 'double-pinning' step of the highest concentration was required to access higher concentrations of compounds. Vehicle-only plates, with DMSO being pin-transferred to the columns 5-48, were inserted uniformly at the beginning and the end of each library in order to monitor and record any shifts in the background, which can be affected by reagent dispensers or loss in enzyme activity over time. Screening data were corrected, normalized, and concentration-effect relationships were derived by using publicly-available curve fitting algorithms developed in-house (http://ncgc.nih.gov/pub/openhts).
Background: qHTS replaces the single test concentration by a dilution series.
`CCCC[N+]1(C)C2CC(OC(=O)[C@H](CO)c3ccccc3)CC1C1OC12` (stereo not given in full): the Potency result was “inactive”.

`NCCc1c[nH]c2ccc(C(N)=O)cc12`: the Potency entry is “inactive”.

With `C[C@H](N)CN1CCc2ccc(Br)cc21`, the Potency result was “inactive”.

In the case of `CP(=O)(O)C1=CCNCC1`, the Potency result is “inactive”.

Turning to `CC(=O)NBr`, the Potency result is “inactive”.

Regarding `CCCN(CCC)C1CCc2cccc(O)c2C1` (stereo not given), the Potency entry was “inactive”.

For the molecule `N#CCCN`, the Potency result was “inactive”.

On to `C=CCN1CCc2cccc3c2[C@H]1Cc1ccc(O)c(O)c1-3`, for which the Potency was 5.97 µM (active).

For `CCCCCCCCCCCCCC(=O)O[C@@H]1[C@@H](C)[C@@]2(O)[C@@H](C=C(CO)C[C@@]3(O)C(=O)C(C)=C[C@@H]23)C2C(C)(C)[C@@]21OC(C)=O` (stereo not given in full), the Potency entry is “inactive”.

For `COc1ccc2c(c1)/C(=C/c1cnc[nH]1)C(=O)N2`, the Potency entry was “inactive”.

On to `C[C@H](N)Cc1cccc(C(F)(F)F)c1`, for which the Potency result was “inactive”.

In the case of `C=CCN1CC[C@]23c4c5ccc(O)c4O[C@H]2/C(=N/NC(=O)c2ccccc2)CC[C@@]3(O)[C@H]1C5`, the Potency result is “inactive”.

As to `CCCN(CCC)[C@@H]1CCc2cccc(O)c2C1`, the Potency entry was “inactive”.

Consider `Cc1cc([C@@H]2CCCN2C)on1`, for which the Potency result is “inactive”.

Turning to `C[C@@H]1O[C@H](C[N+](C)(C)C)CS1`, the Potency result was “inactive”.

In the case of `CC12NC(Cc3ccccc31)c1ccccc12` (stereo not given), the Potency result was “inactive”.

Take `COc1ccc2c(c1)C13CCCCC1C(C2)N(C)CC3` (stereo not given): the Potency result was “inactive”.

For the molecule `CCCn1c(C)c(C(=O)c2ccc3ccccc3c2)c2ccccc21`, the Potency entry is “inactive”.

For the molecule `COc1ccc2[nH]cc(CCN)c2c1`, the Potency entry was “inactive”.

For `NC(=O)c1ccc(OCC(O)CN2CC=C(c3ccc(F)cc3)CC2)cc1` (stereo not given), the Potency result was “inactive”.

Consider `NCCCP(=O)(O)O`, for which the Potency result is “inactive”.

As to `Clc1cc(I)cc(Cl)c1NC1=NCCN1`, the Potency result is “inactive”.

Consider `O=C1CC[C@@]2(O)C3Cc4ccc(O)c5c4C2(CCN3CC2CC2)[C@H]1O5` (stereo not given in full), for which the Potency result is “inactive”.

Take `CCn1cnc2c(Nc3cccc(Cl)c3)nc(N[C@@H]3CCCC[C@@H]3N)nc21`: the Potency entry was “inactive”.

As to `COc1ccc2c(c1O)-c1cccc3c1[C@@H](C2)N(C)CC3`, the Potency result was “inactive”.

With `COc1ccc2c(c1)[C@@]13CCCC[C@H]1[C@@H](C2)NCC3`, the Potency entry is “inactive”.

Consider `COC(=O)N1CCN(C(=O)Cc2ccc(Cl)c(Cl)c2)C(CN2CCCC2)C1` (stereo not given), for which the Potency entry was “inactive”.

For the molecule `CCCN(CCC)C1Cc2cc(OC)c(OC)cc2C1`, the Potency entry was “inactive”.

Turning to `CC(C)(C)c1o[nH]c(=O)c1CC(N)C(=O)O` (stereo not given), the Potency entry is “inactive”.

With `C[N+](C)(C)CC#CCOC(=O)Nc1cccc(Cl)c1`, the Potency is 21.2 µM (active).

Regarding `c1ccc2cc(CC3=NCCN3)ccc2c1`, the Potency result was “inactive”.

As for `C[N+](C)(C)CC#CCN1CCCC1=O`, the Potency entry was “inactive”.

As for `NCCc1ccc(S(=O)(=O)F)cc1`, the Potency result is “inactive”.

As for `CCCN1CC[C@@H]2c3cc(O)ccc3CC[C@@H]21`, the Potency result is “inactive”.

For the molecule `NC(Cc1cc(O)c(O)cc1O)C(=O)O` (stereo not given), the Potency was 10.6 µM (active).

Consider `CN1CCc2cc(O)cc3c2[C@H]1Cc1ccc(O)c(O)c1-3`, for which the Potency was 13.4 µM (active).

Take `CC(=O)OCC1=C(C(=O)O)N2C(=O)[C@@H](NC(=O)CCC[C@@H](N)C(=O)O)[C@H]2SC1`: the Potency result was “inactive”.

As for `N[C@@H](Cn1oc(=O)[nH]c1=O)C(=O)O`, the Potency entry is “inactive”.

On to `CN1CCC(c2c[nH]c3ccc(O)cc23)CC1`, for which the Potency result was “inactive”.

On to `CCCN1CCc2cccc3c2[C@H]1Cc1ccc(O)c(O)c1-3`, for which the Potency is 23.8 µM (active).

The values are drawn from PubChem BioAssay (NCATS).
